# Laboratory results: the supplement of paper PMC6555819
# Legend:
# Test in all cases: PBM binding z-score (relative to random genomic background probes); higher = stronger binding; sequences stand for … in GC…GCGATTGACAGCGTAGAATGAAGG
# [1] = test system: PPARg:RXRa DBDmut IVT, anti-RXR (DBD mutation: RXRa K156A/R161A, NR concentration 270 nM, RXRa partner concentration 90 nM)
# Method in brief: (§1)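 Probes were double-stranded and carried 34-nt variable regions with direct-repeat seeds, single-nucleotide variants, half-site ablations and random human genomic background sequences, printed on custom Agilent 4×180K protein-binding microarrays. Arrays were incubated 1 h with ligand-free nuclear receptor dimers in PBS pH 7.4, 2% milk, 0.02% Triton X-100, 1 mM DTT, 0.2 mg/mL BSA and 0.4 mg/ml salmon testes DNA. Antibodies against each partner (one per run) detected binding, and scanned fluorescence was regression-normalized. Binding z-scores use the random background probes as reference.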
# [2] = test system: PPARg:RXRa IVT, anti-PPARg (NR concentration 270 nM, RXRa partner concentration 90 nM)
# Method in brief: as §1
# [3] = test system: PPARg DBDmut:RXRa IVT, anti-PPARg (DBD mutation: PPARg1 K132A/R137A, NR concentration 270 nM, RXRa partner concentration 90 nM)
# Method in brief: as §1
# [4] = test system: PPARg DBDmut IVT, anti-PPARg (DBD mutation: PPARg1 K132A/R137A, NR concentration 270 nM)
# Method in brief: as §1
# [5] = test system: PPARg homodimer (NR concentration 180 nM)
# Method in brief: as §1
# [6] = test system: PXR:RXRa (NR concentration 270 nM, RXRa partner concentration 90 nM)
# Method in brief: as §1
# [7] = test system: PXR homodimer (NR concentration 270 nM)
# Method in brief: as §1
# [8] = test system: RARa:RXR (NR concentration 270 nM, RXRa partner concentration 90 nM)
# Method in brief: as §1
# [9] = test system: RARa homodimer (NR concentration 270 nM)
# Method in brief: as §1
# [10] = test system: RARb:RXRa (NR concentration 270 nM, RXRa partner concentration 90 nM)
# Method in brief: as §1
# [11] = test system: RARb homodimer (NR concentration 270 nM)
# Method in brief: as §1
# [12] = test system: RARg:RXRa (NR concentration 270 nM, RXRa partner concentration 90 nM)
# Method in brief: as §1
# [13] = test system: RARg homodimer (NR concentration 270 nM)
# Method in brief: as §1
# [14] = test system: RXRa DBDmut IVT, anti-RXR (DBD mutation: RXRa K156A/R161A, NR concentration 90 nM)
# Method in brief: as §1
# [15] = test system: THRa:RXRa (NR concentration 90 nM, RXRa partner concentration 90 nM)
# Method in brief: as §1
# [16] = test system: THRa homodimer (NR concentration 90 nM)
# Method in brief: as §1
# [17] = test system: VDR homodimer (NR concentration 270 nM)
# Method in brief: as §1
# [18] = test system: VDR:RXRa (NR concentration 270 nM, RXRa partner concentration 90 nM)
# Method in brief: as §1
Sequence,PBM binding z-score [1],PBM binding z-score [2],PBM binding z-score [3],PBM binding z-score [4],PBM binding z-score [5],PBM binding z-score [6],PBM binding z-score [7],PBM binding z-score [8],PBM binding z-score [9],PBM binding z-score [10],PBM binding z-score [11],PBM binding z-score [12],PBM binding z-score [13],PBM binding z-score [14],PBM binding z-score [15],PBM binding z-score [16],PBM binding z-score [17],PBM binding z-score [18]
CAAACTAGGTCACAGAGGTTAAAGTCCGTGCGTA,8.23,9.05,7.06,4.73,2.92,4.74,3.84,4.65,1.69,4.62,4.34,5.36,5.64,2.38,4.12,2.1,3.13,
ATCGAAAGGTCGACGAGGTGAGTATGCACCGTTT,0.283,1.96,0.899,0.519,1.67,2.99,0.682,3.5,0.243,3.99,3.07,4.29,4.29,1.3,3.73,0.762,1.03,
CCTACGGGGCCAAGGTCATTGATCAGTCAAAGCA,0.0794,1.73,-1.66,-0.738,2.31,3.58,0.818,3.78,-0.181,3.57,3.51,4.02,3.77,1.21,3.47,2.04,3.09,3.52
CCTTCTGGGCCATTCAGAGGTCATTGATCATATG,4.48,3.89,-0.117,0.751,2.03,4.77,2.46,4.25,0.112,3.25,4.13,4.56,3.3,1.38,3.31,1.51,3.47,
AGTAGCAGGCCAAGGGTCACTCAAGATTAGTCCG,0.462,3.88,-0.464,-0.976,1.7,3.19,-0.0466,4.3,0.186,3.65,3.98,4.29,3.86,0.553,2.76,0.326,1.46,2.94
GCTGCTAGGTTAACTGATGGTCAGCTAAAGCTCG,2.43,1.36,-1.35,-0.847,-0.127,0.00634,-0.91,0.512,-1.49,1.54,0.815,1.6,0.672,0.235,0.689,-0.683,-0.649,-0.182
ACTAGTTGGTCAGCTGAGGTAACACACAATTCGG,1.07,1.11,0.194,0.609,0.0938,0.509,-0.174,1.3,-0.362,1.03,1.07,0.611,0.949,0.36,3.97,1.99,0.0871,
GCTGCTAGGTCAACTGATGGTCAGCTAAAGCTCG,4.92,4.19,-0.0375,-1.12,1.55,1.66,-0.596,3,0.346,4.26,3.57,5.2,5.18,1.44,2.99,0.814,0.0317,
CCCACTGGGCCATTCAGAGGTCATTGATCATATG,3.42,4.55,0.045,-0.746,1.93,4.67,2,4.2,0.72,2.96,4.3,4.48,3.31,0.382,3.43,1.52,3.25,
CCTACTGGGGCACGAAAGGTCATTGATTCAGTGA,5.75,6.88,0.869,0.0108,3.09,5.68,1.16,5.47,0.333,4.41,4.81,4.75,4.85,0.748,4.03,0.632,2.34,4.61
ATCGAAAGGTCGCAGGTGAGTATACCCACCCGAA,0.692,2.78,1.46,0.551,1.95,2.89,0.199,3.82,0.721,4.09,3.04,4.73,4.6,0.648,2.57,0.171,0.597,
CCTACTGGGCGACGAAAGGTCATTGATTCAGTGA,1.64,2.57,-0.823,-0.515,1.98,4.56,0.841,4.47,0.351,3.75,4.11,4.14,3.31,0.216,3.13,0.124,1.38,
CCTGGCAGGCCAGGGTCACTCAAGCATTTCGCTT,-0.558,0.531,-1.01,-1.58,0.712,3.01,-0.393,3.1,-0.89,2.91,2.66,3.49,2.46,-0.63,2.96,0.655,1.3,
ATCGAAAGGTCGAGTTGAGTATAGAGAAAGGGAA,-0.0281,1.21,0.792,0.196,1.65,2.74,0.316,3.29,0.834,3.88,2.39,4.11,4.31,1.89,2.23,-0.17,1,
GCTTACGGGTCAAAGGTTAAAGCATGAATAGAAT,4.74,6.3,1.36,2.46,1.69,6.29,0.364,8.66,0.51,4.94,3.36,7.28,5.18,2.07,4,-0.111,1.4,
CGTCCAACGTCAGCAGGTCAGTGAAAGCGACGTG,0.148,0.161,-0.345,-1.13,-0.114,0.174,-0.448,0.556,-0.438,1.82,1.92,0.905,1.54,-0.094,0.784,-0.139,-0.585,

Sequence,PBM binding z-score [1],PBM binding z-score [2],PBM binding z-score [3],PBM binding z-score [4],PBM binding z-score [5],PBM binding z-score [6],PBM binding z-score [7],PBM binding z-score [8],PBM binding z-score [9],PBM binding z-score [10],PBM binding z-score [11],PBM binding z-score [12],PBM binding z-score [13],PBM binding z-score [14],PBM binding z-score [15],PBM binding z-score [16],PBM binding z-score [17],PBM binding z-score [18]
TAGCCTAGGTCATAGGGCCAGTATAGTACGCATC,1.41,2.83,0.326,-0.841,1.14,1.45,-0.088,2.37,-0.213,3.75,2.98,3.86,3.89,0.967,2.75,0.823,0.453,
TCTAGTTGGTCGCGGAGGTCACACACGACGGGTA,1.54,2.37,0.402,0.328,2.9,4.16,1.42,4.39,1.29,3.38,3.92,3.94,3.62,0.932,3.45,2.74,2.63,
GCTTACGGGTCAAAGGTTACAGCATGAATAGAAT,5.26,6.43,2.32,2.26,5.3,6.45,0.418,8.5,1.16,4.7,3.57,7.1,5.1,2.74,3.93,0.157,1.75,
CCTACTGGGCCAAAAAGGTAATTGATGCCGATAA,3.15,2.69,0.336,-0.668,-0.39,-0.331,-0.647,0.114,0.142,0.108,-0.363,0.0737,-0.0665,-0.561,0.109,-0.602,-0.646,
CCTTACGGGTCAAGGTTGTAGCACGGGTGGTACG,0.974,3.06,0.572,-0.462,1.93,2.61,-0.423,3.82,-0.14,3.86,3.2,4.54,4.07,0.452,2.38,0.122,1.18,
ACTCGGAGGACAAATGTCAGAGCTACGCCAGTGA,0.158,0.0513,0.143,-1.07,-0.0876,-0.536,-0.343,-0.444,-0.635,1.44,0.623,1.08,1.68,0.614,0.512,-0.331,-0.508,-0.292
TCTAGCTGGTCAAAGGTCACACACTCGAAATGCG,2.35,5.48,0.807,1.12,4.18,6.12,0.771,7.74,2.13,4.89,5.13,7.3,6.69,1.15,3.88,1.36,1.86,
CGTCAAAGTTCAAGCTAACGTAACAGAAAGCAGC,0.497,1.77,1.34,1.15,3.13,4.47,2.52,3.3,2.21,5.24,3.86,5.65,6.4,4.63,1.86,-0.403,3.69,
ACTAGTTGGTCAGCTGAGGTCACACACAATTCGG,1.96,3.06,0.93,1.21,2.63,5.47,2.09,4.69,2.64,3.79,4.52,4.26,4.51,1.35,5.14,4.99,3.54,
TATTGTAGATCAAAGGTTAAGAAAGCCGAAGCCT,1.27,4.2,1.1,1.23,1.87,2.16,0.399,3.1,0.703,2.07,1.38,2.06,1.28,-0.592,1.37,-0.344,0.214,1.54
CCTACTGTGCCATTCAGAGGTCATTGATCATATG,3.76,3.54,0.945,0.536,2.73,4.89,2.63,4.4,1.62,3.08,4.39,4.2,2.75,1.79,3.38,2.43,3.56,
GATAGTTGGTCAGTAAAAGGTCACACACCGGTCG,1,3.26,0.61,0.944,4.23,4.92,1.52,5.65,3.2,4.42,5.36,5.32,4.96,0.579,3.59,1.91,2.12,
CCTACTGGGCCATGAAAGGTCATTGATTCAGTGA,4.45,4.58,0.322,0.328,3.71,5.2,1.71,5.37,1.41,3.62,4.4,4.23,3.85,0.456,3.58,0.811,2.39,
ATCTAAAGGTCGAAGGTGAGTATACCCACCCGAA,0.448,2.65,1.07,0.686,1.22,2.87,0.401,4.15,0.981,3.76,2.54,4.32,3.66,1.74,2.21,0.159,0.755,
ATATGTGGGTTATCGGGTCATTCAGTTTGCGCAT,7.02,7.14,3.15,3.66,3.07,3.93,7.1,3.81,2.31,2.42,3.15,2.99,2.07,1.99,3.45,3.41,4.15,
CAAAGTAGGTCAAGAGGTCAAAGTCCGCTTCCCG,8.4,8.84,1.65,1.18,5.39,6.22,3.31,7.83,2.53,5.55,5.78,8.31,7.92,2.89,4.21,1.84,4.84,
